# Experimental data: PubChem BioAssay (NCATS)
# Inconclusive results are not listed. Entries that show only a call come without a potency. Activity calls are given as the source filed them. Unless noted, calls come from the whole dose curve.
# Assays:
# [1] = Primary qHTS for Huh7 cytotoxicity: counterscreen for inhibitors of MERS-S pseudotyped particle cell entry (AID 1479147); settings: outcome: dose series up to 57.1 µM unless noted
# [2] = Primary qHTS for Vero E6 cytotoxicity: counterscreen for inhibitors of SARS-S pseudo-typed particle cell entry (AID 1479150); settings: outcome: dose series up to 57.1 µM unless noted
# [3] = Confirmatory qHTS to identify inhibitors of SARS-CoV-2 cell entry (AID 1645844); note: potency is the fitted concentration of half-maximal effect; nearly all actives have a fitted effect of over 45% in size
# Outline: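 Luminescence from a luciferase reporter, read 48 hr after pseudotyped-particle addition, gives entry signal, normalised to spike-bearing PP wells and bald PP lacking fusion protein wells. Cells are Expi293F stably expressing human ACE2, compound-pretreated 1 hr.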
# [4] = Cytotoxicity counterscreen for inhibitors of SARS-CoV-2 cell entry (AID 1645845); settings: outcome: dose series up to 57.1 µM unless noted; note: nearly all actives have a fitted effect of over 50% in size
# Outline: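 48 h compound treatment (after 1 h preincubation), HEK293-ACE2 cells, 37 C/5% CO2; ATP luminescence endpoint; normalized to cell wells and media blanks.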
# [5] = Primary qHTS to identify inhibitors of SARS-CoV-2 cell entry (AID 1645846); settings: SARS-CoV-2 pseudovirus cell entry assay, luminescence; activity change, negative = inhibition: at 57.1 µM (top of the series) unless noted; note: nearly all actives have a fitted effect of over 45% in size; note: potency is the fitted concentration of half-maximal effect
# Outline: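 HEK293 cells stably expressing human ACE2, pre-treated 1 h with compound, then infected with MLV particles pseudotyped with Wuhan-Hu-1 spike (C-terminal 19-aa truncation). Luciferase luminescence after 48 h at 37 °C, normalised to spike PP and bald PP.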
# [6] = VSVG counterscreen qHTS to identify inhibitors of SARS-CoV-2 cell entry (AID 1645847); note: potency is the fitted concentration of half-maximal effect; nearly all actives have a fitted effect of over 65% in size
# Outline: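 HEK293-ACE2 cells (Expi293F, human ACE2) pretreated 1 h with compound, then infected with MLV-based VSV-G pseudotyped particles for 48 h at 37 C; luciferase luminescence normalized to VSV-G PP and bald PP wells.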
# [7] = qHTS Assay for Identifying Gametocytocidal Compounds (AID 743244; active = well fitted curve in the direction sought with a large enough effect; an effect the other way counts as inactive or inconclusive; note: potency is the fitted concentration of half-maximal effect); settings: P. falciparum 3D7 stage III-V gametocytes, alamarBlue, 72 h
# Outline: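 Viability read-out was resazurin reduction (alamarBlue, 24 h) measured at Ex 525/Em 598 nm. Beforehand, late-stage (III-V) 3D7 P. falciparum gametocytes at 20,000 cells/well were incubated with compound 72 h at 37C under 5% CO2.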
# [8] = Primary qHTS for inhibitors of MERS-S pseudo-typed particle cell entry (AID 1479149); settings: outcome: dose series up to 57.1 µM unless noted; note: nearly all actives have a fitted effect of over 60% in size
# [9] = Confirmatory qHTS for VERO E6 Cytotoxicity Assay: Counterscreen for SARS-CoV-2 CPE Assay (AID 1508605); note: nearly all actives have a fitted effect of over 60% in size
# [10] = target: Cytochrome P450 2C9 (Homo sapiens) (UniProt P11712); assay: qHTS Assay for Inhibitors and Substrates of Cytochrome P450 2C9 (AID 883; active = well fitted curve in the direction sought with a large enough effect; an effect the other way counts as inactive or inconclusive; note: nearly all actives have a fitted effect of over 60% in size)
# Outline: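 Turnover of Luciferin-H (100uM, KM) by 10nM human CYP2C9 was measured over 60 min at 37C with NADPH regeneration; inhibitors and some substrates reduce luminescence. Data normalized to sulphaphenazole 57uM.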
# [11] = target: Cytochrome P450 2C19 (Homo sapiens) (UniProt P33261); assay: qHTS Assay for Inhibitors and Substrates of Cytochrome P450 2C19 (AID 899; active = well fitted curve in the direction sought with a large enough effect; an effect the other way counts as inactive or inconclusive; note: nearly all actives have a fitted effect of over 60% in size)
# Outline: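 Reactions contain 5nM enzyme, 10uM Luciferin-H EGE (KM) and 50mM KPO4; compound preincubates 10 min at 37C, NADPH regeneration starts turnover for 60 min. Luminescence after detection reagent gives activity.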
# [12] = Confirmatory qHTS for activators (rescue) of SARS-CoV-2 Cytopathic Effect (CPE) (AID 1508606); note: potency is the fitted concentration of half-maximal effect; nearly all actives have a fitted effect of over 70% in size
# [13] = target: Glutathione peroxidase 1 (Homo sapiens) (UniProt P07203); assay: Primary qHTS Assay for Inhibitors of Recombinant Selenoprotein Glutathione Peroxidase 1 (GPX1) (AID 1845191; active = well fitted curve in the direction sought with a large enough effect; an effect the other way counts as inactive or inconclusive; note: nearly all actives have a fitted effect of over 65% in size)
# Outline: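 10 nM GPX1 + cpd, 30 min RT; start w/ 1 mM GSH, 0.5 mM cumene hydroperoxide, 0.5 mM NADPH, 100 nM GR, 0.01% BSA; buffer 50 mM Tris-HCl pH 7.5, 2 mM EDTA, 150 mM NaCl; Fl 340/450, 0 & 15 min.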
# Sequence of Glutathione peroxidase 1 (Homo sapiens) (P07203 whole entry, looked up): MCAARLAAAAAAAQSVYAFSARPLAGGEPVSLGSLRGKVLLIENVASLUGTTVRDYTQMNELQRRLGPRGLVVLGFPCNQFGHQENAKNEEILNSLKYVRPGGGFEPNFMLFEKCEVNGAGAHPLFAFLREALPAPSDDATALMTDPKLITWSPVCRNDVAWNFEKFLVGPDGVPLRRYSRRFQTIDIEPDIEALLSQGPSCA
# Sequence of Cytochrome P450 2C9 (Homo sapiens) (P11712 whole entry, looked up): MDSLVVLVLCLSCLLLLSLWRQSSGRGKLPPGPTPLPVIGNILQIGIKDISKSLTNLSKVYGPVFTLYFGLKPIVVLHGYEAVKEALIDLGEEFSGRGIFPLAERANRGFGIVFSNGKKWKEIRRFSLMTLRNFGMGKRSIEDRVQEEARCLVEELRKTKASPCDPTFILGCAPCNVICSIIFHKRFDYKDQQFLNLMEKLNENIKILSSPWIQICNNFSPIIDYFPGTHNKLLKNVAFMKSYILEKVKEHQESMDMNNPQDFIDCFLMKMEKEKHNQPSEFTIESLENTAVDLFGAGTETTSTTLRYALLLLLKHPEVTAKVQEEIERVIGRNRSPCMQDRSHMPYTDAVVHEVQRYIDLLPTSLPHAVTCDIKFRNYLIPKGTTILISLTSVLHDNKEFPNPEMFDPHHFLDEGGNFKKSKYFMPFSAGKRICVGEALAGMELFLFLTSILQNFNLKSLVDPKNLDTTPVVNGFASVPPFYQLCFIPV
# Sequence of Cytochrome P450 2C19 (Homo sapiens) (P33261 whole entry, looked up): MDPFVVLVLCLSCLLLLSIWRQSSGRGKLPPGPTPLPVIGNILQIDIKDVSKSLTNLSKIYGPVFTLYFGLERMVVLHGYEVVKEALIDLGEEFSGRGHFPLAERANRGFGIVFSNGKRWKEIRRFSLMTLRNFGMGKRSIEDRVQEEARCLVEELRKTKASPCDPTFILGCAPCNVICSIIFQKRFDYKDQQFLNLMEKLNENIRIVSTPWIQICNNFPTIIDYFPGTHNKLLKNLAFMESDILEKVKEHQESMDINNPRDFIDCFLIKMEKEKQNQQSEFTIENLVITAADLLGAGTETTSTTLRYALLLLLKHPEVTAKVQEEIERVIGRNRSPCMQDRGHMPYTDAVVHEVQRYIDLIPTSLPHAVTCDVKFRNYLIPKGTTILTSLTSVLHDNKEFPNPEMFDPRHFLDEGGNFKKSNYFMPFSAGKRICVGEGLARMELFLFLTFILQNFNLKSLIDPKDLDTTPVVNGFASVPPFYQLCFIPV
structure (smiles),measurement,setting,value
[2H]C([2H])([2H])C(O)([C@@H](C)/C=C/[C@@H](C)[C@H]1CC[C@H]2/C(=C/C=C3C[C@@H](O)C[C@H](O)C3)CCC[C@]12C)C([2H])([2H])[2H],Potency,[1],inactive
same,Potency,[2],inactive
same,Potency,[3],6.81 µM (active)
same,Potency,[4],inactive
same,"activity change, negative = inhibition",[5],-60.1%
same,Potency,[6],3.83 µM (active)
C#C[C@]1(O)CC[C@H]2[C@@H]3CCC4=CC(=O)CC[C@@H]4[C@H]3C(=C)C[C@@]21CC,Potency,[7],7.43 µM (active)
same,Potency,[1],inactive
same,Potency,[8],inactive
same,Potency,[2],inactive
same,Potency,[4],inactive
CC(CN(C)C)CN1c2ccccc2Sc2ccc(C(F)(F)F)cc21 (stereo not drawn),Potency,[1],inactive
same,Potency,[2],inactive
same,Potency,[9],inactive
same,Potency,[3],15.2 µM (active)
same,Potency,[4],inactive
same,Potency,[5],12.6 µM (active)
C[C@H]1CC[C@@H]2[C@@H](C)[C@H]3[C@H](C[C@H]4[C@@H]5CC=C6C[C@@H](O[C@@H]7O[C@H](CO)[C@H](O)[C@H](O[C@@H]8O[C@H](CO)[C@@H](O)[C@H](O)[C@H]8O)[C@H]7O[C@@H]7O[C@@H](C)[C@H](O)[C@@H](O)[C@H]7O)CC[C@]6(C)[C@H]5CC[C@]34C)N2C1,Potency,[1],inactive
same,Potency,[8],inactive
same,Potency,[5],20 µM (active)
Cc1c(O)c(=O)ccn1C,"activity change, negative = inhibition",[10],39.1% [at 11.4 µM] (inactive)
same,"activity, negative = inhibition",[11],86.4% [at 11.4 µM] (inactive)
same,Potency,[1],inactive
same,Potency,[8],inactive
same,Potency,[2],inactive
same,"activity change, negative = inhibition",[5],-14.9% [at 114 µM]
CN1CC[C@H](CN2c3ccccc3Sc3ccccc32)C1,Potency,[1],inactive
same,Potency,[2],inactive
same,Potency,[9],inactive
same,Potency,[12],11.2 µM (active)
same,Potency,[3],3.41 µM (active)
same,Potency,[4],inactive
same,Potency,[5],12.6 µM (active)
CCCCC(CC)COc1ccc(-c2nc(-c3ccc(OC)cc3)nc(-c3ccc(OCC(CC)CCCC)cc3O)n2)c(O)c1 (stereo not drawn),"activity change, negative = cytotoxicity",[1],-14.4% [at 5.34 µM] (inactive)
same,"activity change, negative = inhibition",[8],-1.24% [at 5.34 µM] (inactive)
same,"activity change, negative = cytotoxicity",[2],-1.62% [at 5.34 µM] (inactive)
same,outcome,[5],inactive [at 5.25 µM]
C/C(=C\c1csc(C)n1)[C@@H]1C[C@@H]2O[C@]2(C)CCC[C@H](C)[C@H](O)[C@@H](C)C(=O)C(C)(C)[C@@H](O)CC(=O)N1,Potency,[1],inactive
same,Potency,[8],inactive
same,Potency,[2],inactive
same,Potency,[4],inactive
same,Potency,[6],0.152 µM (active)
CC(C)C[C@H]1C(=O)O[C@H](Cc2ccc(N3CCOCC3)cc2)C(=O)N(C)[C@@H](CC(C)C)C(=O)O[C@H](C)C(=O)N(C)[C@@H](CC(C)C)C(=O)O[C@H](Cc2ccc(N3CCOCC3)cc2)C(=O)N(C)[C@@H](CC(C)C)C(=O)O[C@H](C)C(=O)N1C,Potency,[1],inactive
same,Potency,[2],inactive
same,Potency,[9],inactive
same,Potency,[4],inactive
OC[C@H]1O[C@H](O[C@H]2[C@H](O)[C@@H](O)[C@H](O)O[C@@H]2CO)[C@H](O)[C@@H](O)[C@@H]1O,Potency,[1],inactive
same,Potency,[8],inactive
same,Potency,[2],inactive
same,"activity change, negative = inhibition",[5],-20.9%
COc1c(-c2ccc3cc(NS(C)(=O)=O)ccc3c2)cc(-n2ccc(=O)[nH]c2=O)cc1C(C)(C)C,Potency,[1],inactive
same,Potency,[2],inactive
CN1CCc2c(c3ccccc3n2Cc2ccccc2)C1,Potency,[1],inactive
same,Potency,[2],inactive
CN(C)C1C(=O)C(C(N)=O)=C(O)C2(O)C(=O)C3=C(O)c4c(O)ccc(Cl)c4C(C)(O)C3CC12 (stereo not drawn),Potency,[1],inactive
same,Potency,[8],inactive
same,Potency,[2],inactive
same,Potency,[4],inactive
same,Potency,[13],inactive
CC(C)(S)[C@H](N)C(=O)O,outcome,[1],inactive [at 5.34 µM]
same,outcome,[8],inactive [at 5.34 µM]
same,"activity change, negative = cytotoxicity",[2],0.739% [at 5.34 µM] (inactive)
same,"activity change, negative = inhibition",[5],-28.5% [at 5.25 µM]
